Hit rate of the full screen: of about 16,000 compounds, about 2,600 (16%) were called active. Roughly 20% stayed inconclusive and do not appear here. Calls follow the shape of the dose curve; as a rule, active = well fitted curve in the direction sought with a large enough effect; inconclusive = small, poorly fitted or top-dose-only effect, or effect the other way; inactive = no such curve, though single readings can be large or run the other way. Only a sample is shown. Some structures have more than one record in an assay (separate samples or runs), and their calls can disagree.
Target: Cytochrome P450 2D6 (Homo sapiens) (UniProt P10635)
Experiment: Cytochrome panel assay with activity outcomes
Conditions: recombinant CYP, pro-luciferin dealkylation, luminescence, p450-cyp2d6; series mostly up to 57.1 µM; activity, negative = inhibition: at the top concentration
% is scaled to controls: 0 for no effect and ±100 for the full control effect.

Sequence of Cytochrome P450 2D6 (Homo sapiens) (P10635 whole entry, looked up): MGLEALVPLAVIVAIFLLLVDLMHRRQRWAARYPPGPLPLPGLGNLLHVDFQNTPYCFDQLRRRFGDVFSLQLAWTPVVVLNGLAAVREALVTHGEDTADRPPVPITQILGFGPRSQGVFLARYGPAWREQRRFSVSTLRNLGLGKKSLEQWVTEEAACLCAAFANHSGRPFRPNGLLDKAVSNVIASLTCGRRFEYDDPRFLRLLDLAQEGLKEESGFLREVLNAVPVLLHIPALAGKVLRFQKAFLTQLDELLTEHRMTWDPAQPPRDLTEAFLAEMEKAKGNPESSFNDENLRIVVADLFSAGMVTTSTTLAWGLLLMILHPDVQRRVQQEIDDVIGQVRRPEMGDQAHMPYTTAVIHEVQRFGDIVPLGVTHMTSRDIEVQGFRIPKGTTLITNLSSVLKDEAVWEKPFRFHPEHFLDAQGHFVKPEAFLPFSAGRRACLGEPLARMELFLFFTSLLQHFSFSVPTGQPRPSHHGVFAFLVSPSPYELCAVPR

activity, negative = inhibition, inactive:
CCn1c(O)c(/C=C2\C=Nc3ccccc32)sc1=Nc1ccc(C)cc1 -22%, O=C(O)[C@@H](O)[C@@H](O)[C@H](O)[C@H](O)CO 0.284% [at 11.4 µM], CCOC(=O)N1CCN(C(=O)c2ccc(NC(C)=O)cc2)CC1 6.16%, c1ccc2cc(-c3csnn3)ccc2c1 -25.1%, Cn1c(=O)c2c(nc(Cl)n2Cc2ccc(Cl)c(Cl)c2)n(C)c1=O -24.9%, COCCNC(=O)CCn1c(=O)oc2ccccc21 28.9%, NCCSS(=O)(=O)CCN 27.6% [at 11.4 µM], Cc1cc(C)c(NC(=O)CSc2nnc(Cc3cccn3C)n2-c2ccc(F)cc2)c(C)c1 -28.9%, Cc1ccc(C(=O)NNC(=O)C2CCCN(c3ncccn3)C2)cc1 (stereo unspecified) -12.1%, CC(=O)OCC(=O)[C@@]1(O)[C@H](C)C[C@@H]2[C@H]3CCC4=CC(=O)C=C[C@]4(C)[C@]3(F)[C@@H](O)C[C@@]21C 5.29% [at 25.6 µM], C=C[C@]1(C)C[C@H](OC(=O)CO)[C@]2(C)C3C(=O)CC[C@]3(CC[C@H]2C)[C@H](C)[C@H]1O (stereo partly specified) -10.6% [at 11.4 µM], CN1CCCN(C)C1c1cc([N+](=O)[O-])ccc1O -9.66% [at 11.4 µM], Cn1ncc([N+](=O)[O-])c1C(=O)N1CCOCC1 15.1%, O=C1CSc2ccc(C(=O)NCCC3=CCCCC3)cc2N1 -6.63%, Cc1ccc(NC(=O)c2sc3nc[nH]c(=O)c3c2C)c(C)c1 -18.3%, Cn1c(=O)c2[nH]c(-c3ccccc3)nc2n(C)c1=O 7.89%, Cc1sc2nc(SCc3nc(-c4cccs4)no3)n(-c3ccccc3)c(=O)c2c1C 17.3%, CCOC(=O)c1c(N2C(=O)Nc3cc(Cl)c(Cl)cc3N2O)sc2c1CCCCC2 -5.85%, N#Cc1c(SCC(N)=O)nsc1SCc1ccccc1Cl 5.4%, Cc1ccc(C(=O)N/N=C/c2cc(C)n(-c3ccc(Br)cc3)c2C)cc1[N+](=O)[O-] 3.04%, O=C(O)c1ccccc1C(=O)NNc1ccc(Cl)cc1 11.1%, Cc1ccc(C)n1N1C(=O)/C(=C\c2ccc(Cl)cc2)SC1=S -11.4%, COc1ccc(C2C(C(=O)N3CCN(C)CC3)c3ccccc3C(=O)N2C2CCCCC2)cc1 (stereo unspecified) -5.85%, Cc1ccccc1/C=C1\OC(=O)c2ccccc21 -3.09%, COc1ccc(Oc2ncc3nc(C)c(=O)n(C)c3n2)cc1 -3.79%, CCn1c(SCC(=O)Nc2sc3c(c2C(N)=O)CCC(C)C3)nnc1-c1ccco1 (stereo unspecified) 6.66%, O=C(c1ccco1)N1CCC2(CC1)CCN(c1ccc(-c3ccccc3)cc1)CC2 3.42%, CC1=C(C(=O)OCc2ccccc2)C(c2ccc(Cl)cc2)NC(=O)N1CCCCCC(=O)O (stereo unspecified) -13.2%, CCCC(=O)Nc1nc(-c2ccc3c(c2)CCN3S(C)(=O)=O)cs1 -1.01%, O=C(CSCc1c(F)cccc1Cl)NCC1CCCO1 (stereo unspecified) -8.79%, O=c1[nH]c(=S)[nH]nc1Cc1ccccc1 4.49%, COC(=O)C/C=C\[C@@H](C)[C@@H](/C=N\O[C@@H](C)c1cn([C@H](CO)Cc2ccccc2)nn1)NS(=O)(=O)c1ccc(C)cc1 -17.6% [at 11.4 µM], COc1ccc2c(=O)c(-c3ccccc3)c(C)oc2c1 1.82%, O=C(c1cc(C(F)(F)F)cc(C(F)(F)F)c1)N1CCC[C@@]2(CCN(Cc3nccs3)C2)C1 -15.2%, Cc1cc(CNC(=O)[C@@H]2C[C@H]2[C@@H](NP(=O)(c2ccccc2)c2ccccc2)c2ccccc2)nn1C 4.62%, Cn1c(CNC(=O)Nc2ccccc2)nnc1SCc1ccccc1 -8.99%, COc1ncc2nc(-c3cc(F)cc(F)c3)c(=O)n(CCC#N)c2n1 -10.6%, COc1ccc(-c2cnnc(CCCn3ccnc3-c3ccccc3)n2)cc1 -4.95% [at 11.4 µM], CC(=O)Nc1ccc(-c2cc(C(=O)O)c3cc4ccccc4cc3n2)cc1 -6.98% [at 11.4 µM], Cn1c(=O)cc(OCC(=O)NCc2cccnc2)c2ccccc21 -25.4%, CN(c1ccc(C(=O)NCC2CCCO2)cc1)S(=O)(=O)c1ccccc1 (stereo unspecified) -3.97%, O=c1c2ccccc2nc2n1CCC2 22.4%, COc1ccc(S(=O)(=O)Nc2cccc(Cl)c2)cc1OC -24.4%, Cc1cccc(C(=O)NNC(=O)C(=O)NC(C)(C)C)c1 8.26%, CC(C)C(C(=O)NCC1CCCO1)N(Cc1ccco1)C(=O)CNS(=O)(=O)c1ccc(F)cc1 (stereo unspecified) -2.69%, Cc1ccccc1-c1cc(C(=O)n2cccn2)c2cc(Cl)ccc2n1 -13.5%, Cc1nn(-c2ccccc2)c(N2CCCCC2)c1/C=N/O -4.1%, CCCCOC(OCCCC)[C@H](O)CSc1ccc2ccccc2c1 -15.8% [at 11.4 µM], CO[C@H]1[C@@H](OC(N)=O)[C@H](O)[C@@H](Oc2ccc3c(O)c(NC(=O)c4ccc(O)c(CC=C(C)C)c4)c(=O)oc3c2C)OC1(C)C -8.34% [at 25.6 µM], Cn1c(CCC(=O)Nc2ccc(N3CCOCC3)cc2)nc(=O)c2ccccc21 -12.1%, CCCc1nnc(SCC(=O)N2CCCCC2)n1CCCOC 7.22%, CCOC(=O)c1cnc2cc(-c3ccc(C)cc3)nn2c1-c1ccccc1 2.65%, COCCNC(=O)CCCCCn1c(=S)[nH]c2ccccc2c1=O -1.04%, COc1ccc(/C(O)=C2\C(=O)C(=O)N(c3cc(C)on3)C2c2ccc(OC)c(OC)c2)cc1OC (stereo unspecified) 12.4%, C[C@@]12CCC(=O)C=C1CC[C@H]1[C@@H]2[C@@H](O)C[C@]2(C)[C@@H]1CC[C@@]2(O)C(=O)COC(=O)C1CCCC1 8.32% [at 11.4 µM], C/C(=C\C1CCCCC1)C(NC(=O)c1ccc(C(F)(F)F)cc1)c1ccc(-c2ccccc2)cc1 (stereo unspecified) 7.77%, C[C@H]1COC(=O)[C@H](Cc2ccccc2)NC(=O)[C@@H](C)COC(=O)[C@H](Cc2ccccc2)NC1=O 13.8% [at 11.4 µM], CS(=O)(=O)Nc1cccc(-c2ccc3ncnc(NCCN4CCOCC4)c3c2)c1 -8.45%, O=C(O)c1cc2cc(Cc3cccnc3)ccc2o1 5.07%, CC12CCC(C(=O)Nc3ccccc3Br)(C/C1=N\O)C2(C)C (stereo unspecified) 8.66%, CCOCCCn1cnc2c([nH]c3cc(OC)ccc32)c1=O -1.75%, Cc1cc(/C=N\NC(=O)c2cccs2)c(C)n1-c1ccc2ncccc2c1 -27.7%, COC(=O)c1cc(OC)c(OC)cc1NC(=O)CSc1ccccc1 4.67%, Cc1ccc(C(=O)COC(=O)CNC(=O)C(c2ccccc2)c2ccccc2)cc1[N+](=O)[O-] -8.5%, CN(C)CCCN=c1c2ccccc2n(C)c2[nH]c(=O)n(C)c(=O)c12 13.4% [at 11.4 µM], Cc1cccc(Nc2ccccc2C(=O)O)c1C -1.23% [at 25.6 µM], Cn1c(CN2CCOCC2)nnc1SCc1ccccc1 -4.83%, CN1C[C@H](c2ccccc2)C(O)([C@]2(c3ccccc3)CN(C)C[C@@H](c3ccccc3)C2=O)[C@H](c2ccccc2)C1 (stereo partly specified) -18.6% [at 11.4 µM], CSc1nc(C)cc(SC(C(C)=O)C(=O)Nc2ccccc2)n1 (stereo unspecified) -8.06%, O=C(c1cc(C(F)(F)F)cc(C(F)(F)F)c1)N1CCC2(CCCN(Cc3nccs3)C2)CC1 14.6%, C[N+](C)(CCCCCC[N+](C)(C)CCCN1C(=O)c2cccc3cccc(c23)C1=O)CCCN1C(=O)c2cccc3cccc(c23)C1=O -5.79%, Cc1cc(=O)oc(C)c1C(=O)NCc1ccccc1 -2.69%, Fc1cccc(Cl)c1CSc1ncn[nH]1 7.01%, Cc1cc(NC(=O)COC(=O)c2ccc(S(=O)(=O)N3CCCc4ccccc43)cc2)no1 -20.2%, COCC(=O)N1CCC2(CC1)CN(C(=O)Nc1ccc(OC)cc1)C2 -6.27%

AC50, active:
COc1ccccc1NC(=O)CN1CCN(C2c3ccccc3-c3ccccc32)CC1 0.0251 µM, O=C(COc1ccc([N+](=O)[O-])cc1)Nc1ccc(C(=O)NCc2cccnc2)cc1 3.16 µM, Nc1c(S(=O)(=O)c2ccccc2)c2nc3ccccc3nc2n1Cc1ccco1 25.1 µM, CCOC(=O)c1cccc(NC(=O)COc2ccc([N+](=O)[O-])cc2)c1 1.41 µM, C[n+]1cn(CC(O)COCc2ccccc2)c2ccccc21 (stereo unspecified) 1.12 µM, CN(C)Cc1ccccc1-c1nc(NCc2ccccc2)c2ccccc2n1 20 µM, Cc1cccc(C)c1NC(=O)C(c1ccc(Cl)cc1Cl)N1CCCCC1 (stereo unspecified) 10 µM, COc1cccc(-c2nccc(NCc3ccccc3OC)n2)c1 0.398 µM, CC[n+]1c(/C=C/Nc2ccccc2)oc2ccccc21 1.41 µM, O=C(CSc1nnnn1C1CCCC1)Nc1ccc(F)cc1 14.1 µM, CN(Cc1cccc2ccccc12)Cc1cccc2ccccc12 0.398 µM, O=C(Nc1cccc(Cl)c1)N1CCN2C(=O)c3ccccc3C12c1ccccc1 (stereo unspecified) 10 µM, CCN(CC(=O)NCc1cccs1)S(=O)(=O)c1ccc(C(C)C)cc1 3.55 µM, COC(=O)c1ccc(NC(=O)Cn2nc(-c3ccncc3)nc2SCC(=O)Nc2nccs2)cc1 10 µM, COC(=O)N1CCC2(CC1)CCN(C(c1ccccc1)c1ccccc1)CC2 7.94 µM, CCc1cc2c(nc1CC)CCN(CC/C(C)=N/O[C@@H]1O[C@H](COC(C)=O)[C@H](OC(C)=O)[C@H](OC(C)=O)[C@H]1OC(C)=O)C2 3.98 µM, S=C(Nc1ccc2cn[nH]c2c1)Nc1ccc2cn[nH]c2c1 2 µM, N[C@@H](Cn1cc(I)c(=O)n(Cc2ccc(C(=O)O)cc2)c1=O)C(=O)O 2.51 µM

AC50, 251 nM (active) and inactive:
COc1cccc(OC)c1OCCNC[C@@H]1COc2ccccc2O1

AC50, inactive:
O=C(Oc1oc(-c2ccco2)nc1C=Nc1ccc(Cl)cc1)c1ccco1, Cc1c(CCC(C)C)c(-n2ccnc2C)n2c(nc3ccccc32)c1C#N

Reference: PubChem BioAssay AID1851 (National Center for Advancing Translational Sciences (NCATS), 2009)
